{"source": "PubChem BioAssay AID720517", "about": "(National Center for Advancing Translational Sciences (NCATS), 2013)", "note": "Records with an inconclusive call do not appear. Where a call stands in place of a potency, no number is given. Active and inactive are the calls of the source. Calls follow the shape of the dose curve; as a rule, active = well fitted activation curve with a large enough effect; inconclusive = small, poorly fitted or top-dose-only effect; inactive = flat fitted curve, though single readings scatter."}
{"assay": "qHTS for Inhibitors of Cell Surface uPA Generation: FP59 Counterscreen for Cherry-picked Compounds", "settings": "FP59 anthrax toxin cytotoxicity counterscreen, cells; series mostly up to 115 µM"}
{"smiles": "O=C(NNC(=O)c1cccc(-n2cccc2)c1)c1ccc(F)cc1", "Potency": "inactive"}
{"smiles": "CCOc1cc(/C=N/Nc2cc(C)nc3ccc(C)cc23)ccc1O", "Potency": "inactive"}
{"smiles": "O=C(CSc1ccc(Cl)cc1)Nc1ccc(C2SCCS2)cc1", "Potency": "inactive"}
{"smiles": "CC(=O)c1cnc2nc(SCc3cccc(C)c3)nn2c1C", "Potency": "inactive"}
{"smiles": "Cc1noc(C)c1COc1ccc(C(=O)O)cc1", "Potency": "inactive"}
{"smiles": "CCn1c(CNc2ccc(F)cc2)nnc1SCC(=O)Nc1ccccc1OC", "Potency": "inactive"}
{"smiles": "COC(=O)CSc1nc(N2CCOCC2)c2c(c1C#N)CCCC2", "Potency": "inactive"}
{"smiles": "CC1Cc2nc(SCC(=O)N3CCCC3)n(C)c(=O)c2S1", "note": "(centres undefined)", "Potency": "inactive"}
{"smiles": "Cc1ccc2c(c1)N(CC(=O)NCCCc1ccccc1)C(=O)c1cccnc1O2", "Potency": "inactive"}
{"smiles": "CC1CCCCN1C(=O)CSc1nc2ncccc2[nH]1", "note": "(centres undefined)", "Potency": "inactive"}
{"smiles": "Cc1ccc(S(=O)(=O)N2CCOCC2)cc1NC(=O)CSc1nc(N)cc(N)n1", "Potency": "inactive"}
{"smiles": "COc1ccc(NS(=O)(=O)c2cc3c(cc2C)NC(=O)CO3)c(OC)c1", "Potency": "inactive"}
{"smiles": "CCc1ccc(OCC(=O)N(Cc2cccs2)C2CCS(=O)(=O)C2)cc1", "note": "(centres undefined)", "Potency": "inactive"}
{"smiles": "C=CCn1c(SCCN2C(=O)c3ccccc3C2=O)nc2scc(-c3ccc(F)cc3)c2c1=O", "Potency": "inactive"}
{"smiles": "O=C(O)CNC(=S)N(Cc1ccccc1)Cc1cccnc1", "Potency": "inactive"}
{"smiles": "CN(C)S(=O)(=O)c1cccc(C(=O)OCC(=O)NCc2ccc3c(c2)OCO3)c1", "Potency": "inactive"}
{"smiles": "COc1ccc(NC(=O)CCNS(=O)(=O)c2ccccc2F)cc1S(=O)(=O)N1CCOCC1", "Potency": "inactive"}
{"smiles": "O=C(NCCN1CCOCC1)c1ccccc1Cl", "Potency": "inactive"}
{"smiles": "CCN(CC)c1ccc(C=NCCc2ccc(S(N)(=O)=O)cc2)cc1", "Potency": "inactive"}
{"smiles": "CCc1nnc(NC(=O)CSc2nnnn2-c2cccc(C(C)=O)c2)s1", "Potency": "inactive"}
{"smiles": "c1csc(CN2CCOCC2)c1", "Potency": "inactive"}
{"smiles": "Cc1cc2[nH]c(=O)c(=O)[nH]c2cc1S(=O)(=O)NC1CCC(C)CC1", "note": "(centres undefined)", "Potency": "inactive"}
{"smiles": "COC(=O)COc1cc2ccccc2cc1C(=O)Nc1ccccc1", "Potency": "inactive"}
{"smiles": "CCOC(=O)N1CCN(C(=O)c2ccc3c(c2)sc2nc(-c4ccc(OC)cc4)cn23)CC1", "Potency": "inactive"}
{"smiles": "Nc1cc(=O)[nH]c(SCC(=O)Nc2cccc([N+](=O)[O-])c2)n1", "Potency": "inactive"}
{"smiles": "Cc1ccc(C(=O)COc2cc(O)c3c(=O)cc(-c4ccccc4)oc3c2)cc1", "Potency": "inactive"}
{"smiles": "O=C(Nc1ccnn1C1CCN(CCCC2CCCC2)CC1)c1ccccc1", "Potency": "inactive"}
{"smiles": "CCOc1cc(C(=O)OCC(=O)c2cc(C)n(CC3CCCO3)c2C)ccc1OCC(=O)N1CCOCC1", "note": "(centres undefined)", "Potency": "inactive"}
{"smiles": "COCCN1C(=O)C(=O)/C(=C(/O)c2ccc(S(=O)(=O)N3CCOCC3)cc2)C1c1cccc([N+](=O)[O-])c1", "note": "(centres undefined)", "Potency": "inactive"}
{"smiles": "O=C1C[C@@H]2CCN3C(=O)CCC[C@@H]([C@H]23)[C@H]1Cc1ccccc1", "Potency": "inactive"}
{"smiles": "O=C(Nc1cccc(C2=NCCN2)c1)Nc1cccc(C2=NCCN2)c1", "Potency": "inactive"}
{"smiles": "O=C(COC(=O)C1CC2C=CC1C2)NCc1ccccc1Cl", "note": "(centres undefined)", "Potency": "inactive"}
{"smiles": "CCOc1cc(/C=C(\\C#N)C(=O)NCc2cccnc2)ccc1O", "Potency": "inactive"}
{"smiles": "O=C(Nc1ccc(N2CCOCC2)cc1)c1ccc(Cl)c(S(=O)(=O)N2CCCC2)c1", "Potency": "inactive"}
{"smiles": "CCc1ccc(N2CC(C(=O)Nc3ccc4c(c3)OCO4)CC2=O)cc1", "note": "(centres undefined)", "Potency": "inactive"}
{"smiles": "COc1ccc(/C=C/C(=O)Nc2ccccc2Cl)cc1S(=O)(=O)N1CCOCC1", "Potency": "inactive"}
{"smiles": "Cc1ccc(Cl)c(N/C=C/C(=O)c2ccccc2)c1", "Potency": "inactive"}
{"smiles": "CCOC(=O)CN1C(=O)N[C@@H](c2ccco2)C(C(=O)OC)=C1C", "Potency": "inactive"}
{"smiles": "O=C1CCCC/C1=C\\Nc1ccc(S(=O)(=O)Nc2cnc3ccccc3n2)cc1", "Potency": "inactive"}
